PubChem BioAssay
Inconclusive results are not listed. Calls of active or inactive are those of the source.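 How the source made its calls, unless noted: active means normalized viability below 100% at a tested concentration; inactive means the rest.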

Assays:
[1] = stimulators of nuclear beta-catenin in C2C12, primary screen, imaging, WNT3A-conditioned medium, mouse C2C12, NPC library (AID 1117326; in the data active means nuclear beta-catenin stimulation mostly above about 4.2%, no sharp cut-off; inactive means mostly below about 10%); details: stronger effect = higher value
[2] = stimulators of insulin release from INS-1E, primary screen, cell-based, 5 mM glucose, NPC library (AID 1117329;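 active means compound raises insulin release from rat beta cells at 5 mM glucose, no numeric limit stated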); details: rat INS-1E insulin secretion, at 10 µM, stronger effect = higher value
[3] = growth inhibition of GSK3B-pretreated HCT116 cells – cell-based, CellTiter-Glo, 0.2 to 20 µM (AID 1117336;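 active means compounds lowering colon cancer cell viability after pretreatment blocking the GSK3B kinase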); details: HCT116 viability after GSK3B inhibitor, at 20 µM, stronger effect = higher value
[4] = inhibition of endothelial tube formation, primary screen, imaging, VEGF stimulated, CD31 staining, tube area, NPC library (AID 1117340;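 active means compound that reduces growth-factor-driven endothelial tube area in a mixed cell culture, no cutoff stated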); details: VEGF-stimulated ADSC/ECFC co-culture, at 10 µM, stronger effect = higher value
[5] = glucagon-like peptide 1 release enhancers, primary assay, NCI-H716 cell line, NPC library (AID 1117341;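 active means compound raises GLP1 secretion from the human gut endocrine cells, with no numeric limit stated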); details: NCI-H716 cells, at 10 µM, stronger effect = higher value
[6] = HCT116 colon cancer cell growth inhibition, primary screen, CellTiter-Glo luminescence, NPC library (AID 1117342;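 active means compounds that lower survival of HCT116 colon cancer cells in the luminescence readout, no numeric limit stated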); details: at 20 µM (top of the series)
[7] = CellTiter-Glo luminescent readout of SW480 viability loss, NPC library primary (AID 1117343;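 active means compounds that lower viability of the colon cancer cells in the luminescence readout, with no numeric limit stated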); details: CellTiter-Glo luminescence; at 20 µM (top of the series) unless noted
[8] = decreased DLD-1 cellular survival, CellTiter-Glo luminescent readout, NPC compound collection, primary HTS (AID 1117346;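 active means compounds that lower survival of DLD-1 colon cancer cells in the luminescence readout, no cutoff given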); details: DLD-1 viability, CellTiter-Glo luminescence; at 20 µM (top of the series)
[9] = viability loss in pontine glioma line – cell-based, SU-DIPG-XXV, MIPE5.0, CellTiter-Glo, qHTS, dose response (AID 1347065; cut-off not given, nearly all actives have AC50 up to about 26 µM;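 further: cells exposed to compound for 48 hours before ATP readout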); details: CellTiter-Glo ATP luminescence
[10] = JHH-DIPG-1 glioma cell viability, MIPE5.0 library, CellTiter-Glo luminescence, qHTS (AID 1347067; cut-off not given, nearly all actives have AC50 up to about 26 µM;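 further: cells exposed to compound for 48 hours before readout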); details: JHH-DIPG-1 glioma viability, CellTiter-Glo ATP luminescence
[11] = SU-DIPG-XXV glioma cell viability, MIPE5.0 library, qHTS (AID 1347068; cut-off not given, nearly all actives have IC50 up to about 30 µM)
[12] = sensitizers of A549 cells to miR-34 induction, primary screen, imaging, A549 dox-inducible miR-34, nuclei and caspase counts (AID 1347080;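 active means compounds whose cell count with miR-34 switched on is under 0.7 times the count with it off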); details: A549 miR-34 inducible, Hoechst nuclei count, 48 h
[13] = growth inhibition of DIPG glioma cells, dose response, cell-based, JHH-DIPG-1, MIPE4.0, CellTiter-Glo, qHTS (AID 1347062; cut-off not given, nearly all actives have AC50 up to about 27 µM;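 on AC50: cells exposed to compound for two days before readout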); details: JHH-DIPG-1 viability, CellTiter-Glo ATP luminescence
[14] = growth inhibition of DIPG glioma cells, dose response, cell-based, SU-DIPG-IV, MIPE4.0, CellTiter-Glo, qHTS (AID 1347063; cut-off not given, nearly all actives have AC50 up to about 30 µM;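 further: compound exposure lasted 48 hours before the viability readout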); details: SU-DIPG-IV viability, CellTiter-Glo ATP luminescence
[15] = SU-DIPG-VI glioma cell viability, MIPE4.0 library, CellTiter-Glo luminescence, qHTS (AID 1347066; cut-off not given, nearly all actives have AC50 up to about 30 µM;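 further: cells exposed to compound for 48 hours before readout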); details: CellTiter-Glo ATP luminescence
[16] = survival rescue of mitochondrial mutant cells in low glucose, primary screen, MELAS cybrids, Rieske KO mouse fibroblasts, CellTiter-Glo (AID 1508586;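 active means mean z-score across replicates of 1.96 or higher in either the MELAS or the Rieske mutant cell line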;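 further: z relative to plate mean and SD of compound and empty wells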)
[17] = ovarian cancer cell viability with rucaparib, profiling panel, oncology-focused library, rucaparib conditional (AID 1508598); details: patient-derived ovarian cancer cells, CellTiter-Glo viability, 144 h, stronger effect = lower value
[18] = stronger effect = lower value, cell number ratio, induced over uninduced
[19] = measured here: relative caspase fold change +Dox/-Dox
[20] = measured here: total cells with miR-34 induction, stronger effect = lower value
[21] = measured here: total cells without miR-34 induction

Clc1cccc(C(c2ccc3nc[nH]c3c2)n2ccnc2)c1 (stereo not given)
inactive: nuclear beta-catenin stimulation ([1]; at 10 µM) 0.3% | insulin secretion stimulation [2] 1.6% | viability decrease [3] 11.8% | tube area decrease [4] 19.4% | GLP1 secretion stimulation [5] 0.1% | inhibition of viability [6] 43.2% | viability decrease (inhibition) [7] 44.6% | viability decrease (inhibition) [8] 33.5% | outcome [9] | outcome [10] | outcome [11]
-0.6%: nuclear beta-catenin stimulation ([1]; stimulation, at 2 µM)

CCCCCCCCCCCCCCCC(=O)O
1.7%: nuclear beta-catenin stimulation ([1]; stimulation, at 2 µM)
5900: cell count [12, 20]
inactive: nuclear beta-catenin stimulation ([1]; at 10 µM) 0.3% | insulin secretion stimulation [2] 2.3% | viability decrease [3] 2.25% | tube area decrease [4] -25.4% | GLP1 secretion stimulation [5] 0.3% | inhibition of viability [6] -38.8% | viability decrease (inhibition) [7] 32.7% | viability decrease (inhibition) [8] 8.5% | fold change [12, 18] 1.03
1.12: fold change [12, 19]
5710: cell count [12, 21]

CN(C)[C@@H](CCOc1cccc2ccccc12)c1ccccc1
active: viability decrease [3] 89.7% | inhibition of viability [6] 91.5% | viability decrease (inhibition) [7] 103% | viability decrease (inhibition) [8] 67% | AC50 [13] 20.9 µM | AC50 [14] 23.5 µM
inactive: nuclear beta-catenin stimulation ([1]; at 10 µM) 0.1% | insulin secretion stimulation [2] 9.9% | tube area decrease [4] 20.5% | GLP1 secretion stimulation [5] 6%
-0.4%: nuclear beta-catenin stimulation ([1]; stimulation, at 2 µM)

CCCCCCCCCCCCCCCCNc1ccc(C(=O)O)cc1
active: viability decrease [3] 68.9% | tube area decrease [4] 109% | viability decrease (inhibition) [7] 72.6% | viability decrease (inhibition) [8] 61.9%
inactive: nuclear beta-catenin stimulation ([1]; at 10 µM) 11.3% | insulin secretion stimulation [2] 4.2% | GLP1 secretion stimulation [5] -2.9% | inhibition of viability [6] 45% | fold change [12, 18] 0.865
1.2%: nuclear beta-catenin stimulation ([1]; stimulation, at 2 µM)
5010: cell count [12, 21]
0.501: fold change [12, 19]
4330: cell count [12, 20]

COc1nc(N)nc2c1ncn2[C@@H]1O[C@H](CO)[C@@H](O)[C@@H]1O
active: viability ([17]; at 0.00488 µM, OCI-C5x cells, without rucaparib) 98% | viability ([17]; at 0.00488 µM, OCI-P5x cells, without rucaparib) 97.2% | viability ([17]; at 0.0195 µM, OCI-C5x cells, without rucaparib) 96.1% | viability ([17]; at 0.0195 µM, OCI-P5x cells, with rucaparib 20 µM, 100% = cells with rucaparib alone) 94% | viability ([17]; at 0.0781 µM, OCI-C5x cells, without rucaparib) 99.7% | viability ([17]; at 0.0781 µM, OCI-P5x cells, with rucaparib 20 µM, 100% = cells with rucaparib alone) 94.2% | viability ([17]; at 0.313 µM, OCI-C5x cells, without rucaparib) 90.4% | viability ([17]; at 0.313 µM, OCI-P5x cells, with rucaparib 20 µM, 100% = cells with rucaparib alone) 98% | viability ([17]; at 0.313 µM, OCI-P5x cells, without rucaparib) 97% | viability ([17]; at 1.25 µM, OCI-C5x cells, without rucaparib) 83.3% | viability ([17]; at 1.25 µM, OCI-P5x cells, with rucaparib 20 µM, 100% = cells with rucaparib alone) 90.5% | viability ([17]; at 1.25 µM, OCI-P5x cells, without rucaparib) 90.1% | viability ([17]; at 5 µM, OCI-C5x cells, with rucaparib 10 µM, 100% = cells with rucaparib alone) 92.9% | viability ([17]; at 5 µM, OCI-C5x cells, without rucaparib) 84.3% | viability ([17]; at 5 µM, OCI-P5x cells, with rucaparib 20 µM, 100% = cells with rucaparib alone) 80.3% | viability ([17]; at 5 µM, OCI-P5x cells, without rucaparib) 90%
0.487: z-score ([16]; Rieske KO mouse fibroblast survival, CellTiter-Glo 72 h)
0.8%: nuclear beta-catenin stimulation ([1]; stimulation, at 2 µM)
inactive: nuclear beta-catenin stimulation ([1]; at 10 µM) 2.7% | insulin secretion stimulation [2] -1.9% | viability decrease [3] -1.5% | tube area decrease [4] 5.7% | GLP1 secretion stimulation [5] 0.9% | inhibition of viability [6] -1.43% | viability decrease (inhibition) [7] -15.5% | viability decrease (inhibition) [8] -11.9% | outcome [13] | outcome [14] | outcome [15] | z-score ([16]; MELAS cybrid survival, CellTiter-Glo 48 h, stronger effect = higher value) 0.551 | viability ([17]; at 0.000305 µM, OCI-C5x cells, with rucaparib 10 µM, 100% = cells with rucaparib alone) 129% | viability ([17]; at 0.000305 µM, OCI-C5x cells, without rucaparib) 109% | viability ([17]; at 0.000305 µM, OCI-P5x cells, with rucaparib 20 µM, 100% = cells with rucaparib alone) 104% | viability ([17]; at 0.000305 µM, OCI-P5x cells, without rucaparib) 107% | viability ([17]; at 0.00122 µM, OCI-C5x cells, with rucaparib 10 µM, 100% = cells with rucaparib alone) 114% | viability ([17]; at 0.00122 µM, OCI-C5x cells, without rucaparib) 106% | viability ([17]; at 0.00122 µM, OCI-P5x cells, with rucaparib 20 µM, 100% = cells with rucaparib alone) 101% | viability ([17]; at 0.00122 µM, OCI-P5x cells, without rucaparib) 105% | viability ([17]; at 0.00488 µM, OCI-C5x cells, with rucaparib 10 µM, 100% = cells with rucaparib alone) 108% | viability ([17]; at 0.00488 µM, OCI-P5x cells, with rucaparib 20 µM, 100% = cells with rucaparib alone) 101% | viability ([17]; at 0.0195 µM, OCI-C5x cells, with rucaparib 10 µM, 100% = cells with rucaparib alone) 112% | viability ([17]; at 0.0195 µM, OCI-P5x cells, without rucaparib) 102% | viability ([17]; at 0.0781 µM, OCI-C5x cells, with rucaparib 10 µM, 100% = cells with rucaparib alone) 113% | viability ([17]; at 0.0781 µM, OCI-P5x cells, without rucaparib) 101% | viability ([17]; at 0.313 µM, OCI-C5x cells, with rucaparib 10 µM, 100% = cells with rucaparib alone) 101% | viability ([17]; at 1.25 µM, OCI-C5x cells, with rucaparib 10 µM, 100% = cells with rucaparib alone) 102%
